Compounds with a hit are over-represented: about 2.9% of the library has one in this group of screens.
PP1 inh – PP1-alpha phosphatase inhibitors, primary screen, counter-screen for PP5 inhibitor project, biochemical, fluorescence, OMFP substrate, single point. inhibition, % at 6.7 µM. purified PP1alpha. Serine/threonine-protein phosphatase PP1-alpha catalytic subunit (Homo sapiens), P62136. actives 0.9% (n = 320,000);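 active = inhibition above the mean inhibition of all tested compounds plus 3 SD, computed separately for each screening campaign, cut at about 15% in these data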
Target sequence (P62136 whole entry, looked up): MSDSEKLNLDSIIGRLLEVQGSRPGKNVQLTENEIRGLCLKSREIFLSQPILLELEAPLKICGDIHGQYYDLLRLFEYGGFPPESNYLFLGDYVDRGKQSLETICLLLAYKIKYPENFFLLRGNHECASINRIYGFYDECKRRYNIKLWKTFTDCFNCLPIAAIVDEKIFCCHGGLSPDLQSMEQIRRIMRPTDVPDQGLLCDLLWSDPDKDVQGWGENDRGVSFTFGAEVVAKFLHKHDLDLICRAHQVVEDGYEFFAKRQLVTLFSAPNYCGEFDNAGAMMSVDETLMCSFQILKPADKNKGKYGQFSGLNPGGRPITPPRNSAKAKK
Granule exo inh – LAMP-1 surface exposure blockers, TALL-104 cells – cell-based, flow cytometry, MLPCN library, primary screen | TALL-104 LAMP-1 surface exposure; cells stimulated with thapsigargin and PMA | inhibition, % at 10 µM | actives 0.66% (n = 360,000) | AID 651702, 2012;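 active = inhibition above about 55%, limit read from the data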
GRK2 inh – compounds blocking aptamer binding on GRK2 – biochemical, human GRK2, bead flow cytometry, HTS, primary screen | FAM-aptamer displacement from GRK2 | actives 0.59% (n = 330,000) | Beta-adrenergic receptor kinase 1 (Homo sapiens), P25098 | inhibition of aptamer binding, % at 10 µM;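 active = inhibition of aptamer binding above 40%, roughly 3 SD of noise, on plates passing a quality check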;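 also: median bead fluorescence of bound FAM aptamer so fluorescent compounds give negative values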
Beta2AR agonist – beta2AR agonists driving receptor internalization, primary screen, cell-based, FAP fluorogen, flow cytometry. AID 504454, 2011. response, % (test concentration not listed). Am2.2-beta2AR cells. actives 0.43% (n = 340,000);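 active = response above a set limit, near 3 SD of response in nonfluorescent compounds, cut at about 42% in these data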
Target sequence (P07550 whole entry, looked up): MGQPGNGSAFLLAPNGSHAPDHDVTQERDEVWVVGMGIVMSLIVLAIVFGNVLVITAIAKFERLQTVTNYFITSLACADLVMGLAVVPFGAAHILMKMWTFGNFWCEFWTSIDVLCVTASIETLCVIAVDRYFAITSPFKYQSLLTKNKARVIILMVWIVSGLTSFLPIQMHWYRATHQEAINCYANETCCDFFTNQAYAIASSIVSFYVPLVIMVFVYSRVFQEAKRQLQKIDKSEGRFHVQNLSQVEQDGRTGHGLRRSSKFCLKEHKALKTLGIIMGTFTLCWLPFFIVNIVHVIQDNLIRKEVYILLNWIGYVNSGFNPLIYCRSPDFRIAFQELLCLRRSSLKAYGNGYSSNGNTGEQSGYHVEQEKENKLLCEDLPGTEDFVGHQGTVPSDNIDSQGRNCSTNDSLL
NadD block – inhibitors of S. aureus NadD, primary screen, biochemical, colorimetric, uHTS; actives 0.78% (n = 360,000); Nicotinate-nucleotide adenylyltransferase NadD (Staphylococcus aureus N315); AID 602399, 2012; purified NadD enzyme, colorimetric absorbance read-out; inhibition, % at 20 µM; in the data active = inhibition above about 26%
PP1 inh confirm – PP1 phosphatase inhibitors, confirmation, biochemical, fluorescence, OMFP substrate, triplicate; actives 52% (n = 1,900); inhibition, % at 6.7 µM; purified PP1alpha; shares compounds with PP1 inh; AID 2358, 2010;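 active = mean PP1 inhibition above a set limit taken from the earlier primary screen, cut at about 15% in these data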
PP5 counter – PP5 phosphatase inhibition by PP1 hits, confirmation, counter-screen for PP1 inhibitor project, biochemical, fluorescence, triplicate; shares compounds with PP1 inh; purified PP5c, OMFP fluorescence; inhibition, % at 6.7 µM; actives 4% (n = 1,900); AID 2360, 2010;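 active = mean PP5 inhibition over triplicate wells above about 9.5% taken from the earlier PP1 screen, limit read from the data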
GRK2 CP1 – GRK2 aptamer-displacing inhibitors, retest, confirmation, biochemical, cherry pick 1, bead flow cytometry | bead-bound GRK2, FAM-aptamer displacement | AID 504451, 2011 | aptamer displacement, % at 10 µM | shares compounds with GRK2 inh | actives 4% (n = 2,000);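 active = aptamer displacement above 40%, near three times the noise of non-fluorescent compounds, on plates passing quality checks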;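 also: negative values mostly reflect intrinsic compound fluorescence rather than true enhancement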
Aptamer quench – counter-screen for GRK2 aptamer inhibitors: fluorescent aptamer quenchers; fluorescence change (kMESF span), kMESF (no concentration beside the values); 110 tested, under 10 active; Fluorescent RNA aptamer beads, quenching, flow cytometry; active compounds read high; shares compounds with GRK2 inh;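 active = compounds whose bead fluorescence drops by more than 37 kMESF across the dose range, marking them as dye quenchers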
FAM quench CP1 – counter-screen for GRK2 aptamer inhibitors: fluorescent aptamer quenchers. shares compounds with GRK2 inh. Carboxyfluorescein RNA aptamer on beads, flow cytometry quenching; active compounds read low. fluorescence response (% of DMSO), % at 10 µM. 2,000 tested, under 10 active;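 active = compounds that quench the bead-bound fluorescent RNA probe, cutting fluorescence to under half of the solvent control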;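 also: counterscreen run without GRK2 so only probe quenching by compound is measured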
GRK2 confirm 2 – GRK2 aptamer-displacing inhibitors, hit retest, confirmation, biochemical, cherry pick 2, bead flow cytometry; bead-bound GRK2, FAM-aptamer displacement; inhibition of aptamer binding, % at 10 µM; 360 tested, under 10 active; shares compounds with GRK2 inh;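 active = inhibition of aptamer binding above 40%, about triple the noise seen with nonglowing compounds, on plates passing quality control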;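 also: negative values mostly come from compounds that fluoresce themselves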
FAM quench CP2 – quenches fluorescent RNA aptamer, GRK2 hit artifact | shares compounds with GRK2 inh | carboxyfluorescein RNA aptamer beads, flow cytometry quenching; active compounds read low | fluorescence response vs DMSO, % at 10 µM | 360 tested, under 10 active;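 active = response vs DMSO under 50%, meaning signal dropped by over half, treated as fluorescence quencher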;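 also: labelled aptamer on streptavidin beads without GRK2 as a quench counter-screen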
Of the large screens only hits and unclear results are named; the others gave an inactive call (follow-up assays come after a bar, where shown).

CN1C(=O)N(C)C(=O)C(NS(=O)(=O)c2ccc(N)cc2)(c2ccccc2)C1=O	none (no result: PP1 inh, GRK2 inh)
c1ccc(-c2ccc(CN3Cc4ccccc4-n4nncc4C3)cc2)cc1	none (no result: PP1 inh, GRK2 inh, Beta2AR agonist)
CC1(O)CCN2C(=O)CCc3cccc1c32 (centres undefined)	GRK2 inh 41 | GRK2 CP1 inactive | FAM quench CP1 inactive
CCOC(=O)c1c(/N=C/c2c(O)n(-c3ccccc3F)c(=S)[nH]c2=O)sc2c1CCCC2	GRK2 inh 54 | GRK2 CP1 inactive | FAM quench CP1 inactive
CCCNC(=O)c1c(N)n(Cc2ccc3c(c2)OCO3)c2nc3ccccc3nc12	none
O=C(O)CC1OCC=C2CN3CCC45C6=CC(=O)C(=O)C([N+](=O)[O-])=C6NC4C1C2CC35 (centres undefined)	PP1 inh 33 | PP1 inh confirm 53 | PP5 counter inactive
Cc1ccc(-n2c(C)cc(/C=C3/C(=O)NC(=O)N(Cc4ccco4)C3=O)c2C)cc1	none
O=c1c2ccccc2nc(/C=C/c2ccccc2O)n1-c1ccccc1O	none
CC(C)CNc1c2c(nc3ccccc13)CCC2	none | GRK2 confirm 2 inactive | FAM quench CP2 inactive
Cc1ccccc1OP(N)(=O)Oc1ccccc1C	GRK2 inh 52 | GRK2 CP1 inactive | FAM quench CP1 inactive
CS(=O)(=O)c1ccc(C2=C(CNC(=O)c3ccc([N+](=O)[O-])cc3)[C@H]3CC[C@@H](C2)N3CCOc2ccccc2)cc1	none (no result: PP1 inh, GRK2 inh, Beta2AR agonist)
O=C1NC(=O)N(Cc2ccco2)C(=O)/C1=C/C=C/c1ccco1	Beta2AR agonist 85 | GRK2 CP1 inactive | FAM quench CP1 inactive
COc1ccc(-n2c(-c3ccccc3F)nc3ccccc3c2=O)cc1	none (no result: PP1 inh, GRK2 inh, Beta2AR agonist)
COC(=O)C1=C(c2cccc(OCc3ccccc3)c2)C[C@@H]2CC[C@H]1N2C(=O)NCCc1ccc(F)cc1	GRK2 inh 98 | GRK2 CP1 inactive | FAM quench CP1 inactive
CC1=C(C)CC2(C(=O)NC(=S)NC2=O)C(C)C1 (centres undefined)	none (no result: PP1 inh, GRK2 inh)
CCNC(=O)[C@H]1O[C@@H](n2cnc3c(N)ncnc32)[C@H](O)[C@@H]1O	none | GRK2 CP1 inactive | FAM quench CP1 inactive
Cn1cnc(CCN)c1	none
CCCNC(=O)N1[C@H]2CC[C@@H]1C(C(=O)OC)=C(c1ccc(OC)c(OC)c1)C2	none
O=P(/C=C1\OCc2ccccc21)(Oc1ccccc1)Oc1ccccc1	none (no result: PP1 inh, GRK2 inh, Beta2AR agonist, NadD block)
Cc1nc2c(=O)n(C)c(=O)nc-2n(C)n1	PP1 inh 44, GRK2 inh 41, Beta2AR agonist 64 | GRK2 CP1 63 | Aptamer quench inactive | FAM quench CP1 inactive
O=c1[nH]c(CN2CCNCC2)nc2ccccc12	none | GRK2 confirm 2 inactive | FAM quench CP2 inactive
CN(Cc1cccc(-c2ccncc2)c1)C(=O)Oc1ccccc1Cc1ccccc1	none (no result: PP1 inh, GRK2 inh, Beta2AR agonist)
Cc1ccc(/C=C2/C(=O)NC(=O)N(Cc3ccc(F)cc3)C2=O)o1	none (no result: Granule exo inh, Beta2AR agonist, NadD block)
Cc1cc(/C=C2\C(=O)NC(=O)N(Cc3ccccc3Cl)C2=O)c(C)n1-c1ccc(C(=O)O)cc1	GRK2 inh 77 | GRK2 CP1 inactive | FAM quench CP1 inactive
O=C1c2cccc3cccc(c23)C(=O)N1/N=C/c1c(O)n(-c2ccccc2)c(=O)[nH]c1=O	GRK2 inh 62 | GRK2 CP1 inactive | FAM quench CP1 inactive
Cc1ccc(/C=C2\C(=O)NC(=O)N(CCc3ccc(F)cc3)C2=O)o1	none
O=c1c2ccccc2nc(/C=C\c2ccccc2[N+](=O)[O-])n1-c1ccccc1O	GRK2 inh 45 | GRK2 CP1 inactive | FAM quench CP1 inactive
COc1ccc(CN2CCNCC2)c(OC)c1OC	none | GRK2 CP1 inactive | FAM quench CP1 inactive
Cc1ccccc1-n1c(C)cc(/C=C2/C(=O)NC(=O)N(Cc3ccco3)C2=O)c1C	none
CN(C)c1ccc(/C=C/C=C2/C(=O)NC(=O)N(c3ccccc3)C2=O)cc1	none (no result: PP1 inh, GRK2 inh)
COC(=O)C1=C(c2c(C)noc2C)C[C@@H]2CC[C@H]1N2C(=O)NCCO	GRK2 inh 75 | GRK2 CP1 inactive | FAM quench CP1 inactive
COC(=O)C1=C(c2ccc(F)cc2OCc2ccccc2)C[C@@H]2CC[C@H]1N2C(=O)NCc1ccc([N+](=O)[O-])cc1	none
CCc1ccc(N2C(=O)NC(=O)/C(=C\c3cc(C)n(-c4cc(C(=O)O)cc(C(=O)O)c4)c3C)C2=O)cc1	GRK2 inh 58 | GRK2 CP1 inactive | FAM quench CP1 inactive
O=C(O)CC1OCC=C2CN3CCC45c6ccccc6NC4C1C2CC35 (centres undefined)	none
O=S(=O)(c1ccccc1)N1CCN2CCCC2C1 (centres undefined)	none
Cc1ccc(OCCn2cccc2/C=C2/C(=O)NC(=O)N(Cc3ccco3)C2=O)cc1	none | GRK2 CP1 inactive | FAM quench CP1 inactive
CCOC(=O)C1CCN(/C=C2/C(=O)NC(=O)N(Cc3ccco3)C2=O)CC1	GRK2 inh 82 | GRK2 CP1 inactive | FAM quench CP1 inactive

From PubChem BioAssay
